About 79,000 compounds went through this panel and 15% of them were active in at least one assay; those are over-represented in the sample as a whole. Calls of active or inactive are those of the source. Rule as the data show it: active = growth inhibition above about 70%; inactive = the rest.
Legend:
[1] = NCI Yeast Anticancer Drug Screen. Data for the rad50 strain (AID 155);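 also: 0% = growth of vehicle-only cultures of the same strain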; conditions: S. cerevisiae rad50 strain growth inhibition, active compounds read high
Method in brief: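 Genetically altered yeast (DNA repair pathway); compound treatment; growth inhibition vs vehicle ctrl.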

[2] = NCI Yeast Anticancer Drug Screen. Data for the mec2-1 strain (AID 157); conditions: S. cerevisiae mec2-1 strain, active compounds read high
Method in brief: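 Using mec2-1 yeast: add compound, measure growth, express inhibition versus vehicle-treated cultures.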

[3] = NCI Yeast Anticancer Drug Screen. Data for the sgs1 mgt1 strain (AID 161);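 also: 0% = growth of cultures given vehicle only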; conditions: S. cerevisiae sgs1 mgt1 strain, active compounds read high
Method in brief: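 Percent growth inhibition was derived by comparing compound-exposed mutant yeast with vehicle-exposed cultures. The strain carries alterations in DNA damage repair.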

[4] = NCI Yeast Anticancer Drug Screen. Data for the cln2 rad14 strain (AID 165);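 also: 0% = growth equal to vehicle treated cultures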; conditions: S. cerevisiae cln2 rad14 strain, active compounds read high
Method in brief: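 Yeast strain cln2 rad14, bearing defects in cell cycle control and DNA repair, serves as the test system; values reflect growth inhibition compared with vehicle.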

[5] = NCI Yeast Anticancer Drug Screen. Data for the bub3 strain (AID 167); conditions: S. cerevisiae bub3 mutant strain, active compounds read high
Method in brief: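 Yeast carrying a defined mutation is treated with each compound, and growth is compared with that of vehicle-exposed cells to give inhibition.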

[6] = NCI Yeast Anticancer Drug Screen. Data for the mlh1 rad18 strain (AID 175); conditions: S. cerevisiae mlh1 rad18 strain growth inhibition, active compounds read high
Method in brief: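 Steps: expose repair-defective yeast to compound; measure growth; express inhibition against vehicle-treated controls.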

[7] = at 5.0 µM (retest, dose inferred, filed as 0.5)
[8] = at 50.0 µM (retest, dose inferred, filed as 5.0)

Measured: growth inhibition

CC(=O)Oc1ccc(C)c(C(C)C(Cl)(Cl)Cl)c1 (configuration not stated)
inactive: [1]; [7] 0% | [1]; [8] 30% | [1]; at 50.0 µM 65% | [2]; [7] -5% | [2]; [8] 50% | [2]; at 50.0 µM 42.8% | [3]; [7] 12% | [3]; [8] 26% | [3]; at 50.0 µM 58.3% | [4]; [7] 8% | [4]; [8] 13% | [4]; at 50.0 µM 52.5% | [5]; [7] -6% | [5]; [8] 4% | [5]; at 50.0 µM 60% | [6]; [7] 0% | [6]; [8] 27%
active: [6]; at 50.0 µM 81.2%

CSC(=S)SC(SC)S(C)(=O)=O (configuration not stated)
inactive: [1]; [7] -7% | [1]; [8] 0% | [2]; [7] -5% | [2]; [8] -3% | [3]; [7] -5% | [3]; [8] -16% | [4]; [7] 1% | [4]; [8] 2% | [5]; [7] -5% | [5]; [8] -11% | [6]; [7] -8% | [6]; [8] -9%
active: [1]; at 50.0 µM 98.5% | [2]; at 50.0 µM 99.7% | [3]; at 50.0 µM 99.3% | [4]; at 50.0 µM 99.1% | [5]; at 50.0 µM 99.5% | [6]; at 50.0 µM 99.3%

Cc1ccc2nc(N/N=C/c3cccc(C)n3)cc(C)c2c1
active: [1]; at 50.0 µM 89.3% | [3]; [8] 80% | [3]; at 50.0 µM 89.8% | [4]; at 50.0 µM 74.9% | [5]; at 50.0 µM 73.1% | [6]; at 50.0 µM 84.3%
inactive: [1]; [7] 8% | [1]; [8] 62% | [2]; [7] -2% | [2]; [8] 37% | [2]; at 50.0 µM 21.2% | [3]; [7] 6% | [4]; [7] -8% | [4]; [8] 61% | [5]; [7] -11% | [5]; [8] 57% | [6]; [7] 4% | [6]; [8] 64%

CC(C)COC(=O)C1C2C=CC(CC2)C1C(=O)OCC(C)C (configuration not stated)
inactive: [1]; [7] -13% | [1]; [8] 30% | [1]; at 50.0 µM 30.1% | [2]; [7] -4% | [2]; at 50.0 µM 18% | [3]; [7] -1% | [3]; [8] 19% | [3]; at 50.0 µM 29.6% | [4]; [7] -11% | [4]; [8] 55% | [4]; at 50.0 µM 4.6% | [5]; [7] 0% | [5]; at 50.0 µM 40.5% | [6]; [7] -3% | [6]; at 50.0 µM 46.5%
active: [2]; [8] 79% | [5]; [8] 82% | [6]; [8] 86%

CC1=C(C(=O)Nc2cc(C)ccc2C)C(c2cccc([N+](=O)[O-])c2)C(C(=O)Nc2cc(C)ccc2C)=C(C)N1
inactive: [1]; [7] 8% | [1]; [8] 49% | [1]; at 50.0 µM -12.3% | [2]; [7] 19% | [2]; at 50.0 µM 34.5% | [3]; [7] 19% | [3]; [8] 34% | [3]; at 50.0 µM 26.7% | [4]; [7] 5% | [4]; [8] 61% | [4]; at 50.0 µM 19.2% | [5]; [7] 17% | [5]; at 50.0 µM 29.6% | [6]; [7] 17% | [6]; [8] 65% | [6]; at 50.0 µM 31.6%
active: [2]; [8] 72% | [5]; [8] 74%

CCOC(=O)c1c(C)n(C)c2c1nnc1ccccc12
active: [1]; [8] 85% | [2]; [8] 79% | [3]; [8] 82% | [5]; [8] 73% | [6]; [8] 83%
inactive: [1]; [7] 16% | [1]; at 50.0 µM 64.7% | [2]; [7] 15% | [2]; at 50.0 µM 51.1% | [3]; [7] 19% | [3]; at 50.0 µM 59% | [4]; [7] 12% | [4]; [8] 69% | [4]; at 50.0 µM 55.2% | [5]; [7] 1% | [5]; at 50.0 µM 46% | [6]; [7] 7% | [6]; at 50.0 µM 57.1%

OCCc1c2ccccc2cc2ccccc12
inactive: [1]; [7] -135% | [1]; [8] -50% | [1]; at 50.0 µM 41.5% | [2]; [7] -44% | [2]; [8] -41% | [2]; at 50.0 µM 10.6% | [3]; [7] -61% | [3]; [8] -36% | [3]; at 50.0 µM 11.7% | [4]; [7] -52% | [4]; [8] -48% | [4]; at 50.0 µM 11.8% | [5]; [7] -60% | [5]; [8] -43% | [5]; at 50.0 µM 3.35% | [6]; [7] -127% | [6]; [8] -74% | [6]; at 50.0 µM 59.8%

O=[N+]([O-])c1cccn2nc(C3OC(CO)C(O)C3O)nc12 (configuration not stated)
inactive: [1]; [7] 3% | [1]; [8] 13% | [1]; at 50.0 µM -11.2% | [2]; [7] -3% | [2]; [8] -2% | [2]; at 50.0 µM -4.8% | [3]; [7] 0% | [3]; [8] 7% | [3]; at 50.0 µM -14.7% | [4]; [7] 3% | [4]; [8] -4% | [4]; at 50.0 µM 34.4% | [5]; [7] 0% | [5]; [8] -1% | [5]; at 50.0 µM -11.4% | [6]; [7] -2% | [6]; [8] 3% | [6]; at 50.0 µM -4.65%

CCC(=C(c1ccc(OCCN(C)C)cc1)c1cccc(O)c1)c1ccccc1 (mixture of isomers)
inactive: [1]; [7] 34% | [2]; [7] 10% | [2]; at 50.0 µM 62% | [3]; [7] 44% | [4]; [7] 34% | [5]; [7] 23% | [6]; [7] 64%
active: [1]; [8] 97% | [1]; at 50.0 µM 86% | [2]; [8] 99% | [3]; [8] 98% | [3]; at 50.0 µM 96.5% | [4]; [8] 97% | [4]; at 50.0 µM 76.9% | [5]; [8] 99% | [5]; at 50.0 µM 76.5% | [6]; [8] 98% | [6]; at 50.0 µM 94%
